Structures can show the parent of a compound that is named as a salt. Out of some 5,800 compounds screened, about 620 (11%) showed activity. The full list was thinned out, with actives kept by preference. A number with no mark means an inactive call.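 Rule for the calls: active = score above a cut-off or among the top three wells of a plate; in these data no inactive exceeds 0.85.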

The subject of the assay is primary human hepatic stellate cells (donor 1). Briefly: scaled lipid accumulation score (0 = DMSO-like, 1 = nortriptyline-like); higher = stronger HSC inactivation (lipid re-accumulation), active = hit call of the paper. Conditions: 48 h.
[1] abbreviates: library stock concentration: 3.33 mM.
The mark [2] stands for this setting: library stock concentration: 1 mM.
Setting [3] is: library stock concentration: 10 mM.
Where [4] appears, read: library stock concentration: 80 uM.
The mark [5] stands for this setting: library stock concentration: 400 uM.
Setting [6] is: library stock concentration: 2 mM.

On to `O=C1Nc2ccc(Br)cc2/C1=C/c1cc2c([nH]1)CCCC2` [VEGF Receptor 2 Kinase Inhibitor II], for which, under setting [1], the “scaled lipid accumulation score” value was 0.454.
`CN(C)S(=O)(=O)c1ccc2c(c1)/C(=C/c1cc3c([nH]1)CCCC3)C(=O)N2` [listing 1 of 3 here]: under setting [2], the “scaled lipid accumulation score” value was 0.413 (active).
Consider `CN(C)S(=O)(=O)c1ccc2c(c1)/C(=C/c1cc3c([nH]1)CCCC3)C(=O)N2` [listing 2 of 3 here], for which the “scaled lipid accumulation score” value under setting [3] was 0.958 (active).
Regarding `CN(C)S(=O)(=O)c1ccc2c(c1)/C(=C/c1cc3c([nH]1)CCCC3)C(=O)N2` [listing 3 of 3 here], under setting [1], the “scaled lipid accumulation score” value was 0.613.
On to `O=C1Nc2ccccc2/C1=C\c1c(Cl)[nH]c2ccccc12`, for which the “scaled lipid accumulation score” value runs as follows: under setting [4], not above -0.001; under setting [5], not above -0.001; under setting [6], not above -0.001; under setting [3], 0.116.
With `COc1cc(OC)c(C=C2C(=O)Nc3ccccc32)c(OC)c1`, the “scaled lipid accumulation score” value by setting is: under setting [1], not above 0; under setting [3], not above 0.
Take `CCCCC[C@H](O)CC[C@@H]1[C@@H](CCCCCCC(=O)O)[C@@H](O)C[C@H]1O` [13,14-dihydro Prostaglandin F1.alpha.]: the “scaled lipid accumulation score” value under setting [2] was not above 0.
Consider `NCc1c[nH]c(=S)n1C1CCc2c(F)cc(F)cc2C1` [(R)-Nepicastat HCl], for which the “scaled lipid accumulation score” value reads like this: under setting [1], not above 0; under setting [3], 0.361.
In the same order, the values of `CC(=NNC(=S)N1CCC1)c1ccccn1` are 0.164 and 0.375.
`CCCCC1(C2CCCC2)Cc2cc(OCC(=O)O)c(Cl)c(Cl)c2C1=O` (stereo in doubt) [R(+)-Butylindazone]: under setting [3], the “scaled lipid accumulation score” value was 0.139.
Turning to `CN(CC(=O)N(Cc1ccc(C2CCCCC2)cc1)c1ccc(C(=O)O)cc1)S(=O)(=O)c1c(F)c(F)c(F)c(F)c1F`, the “scaled lipid accumulation score” value is not above -0.009 under setting [1] and 0.483 under setting [3].
`CCCCC[C@H](O)/C=C/[C@@H]1[C@@H](C/C=C\CCCC(=O)N(C)C)[C@@H](O)C[C@H]1O` [Prostaglandin F2.alpha. dimethyl amide]: the “scaled lipid accumulation score” value under setting [2] was not above 0.
In the case of `C=CC(=O)c1ccc2ccccc2c1`, the “scaled lipid accumulation score” value under setting [3] was 0.015.
As to `CC(C)N(CCC(=O)c1ccc2ccccc2c1)Cc1ccccc1.Cl` [listing 1 of 2 here], the “scaled lipid accumulation score” value under setting [3] was 1.1 (active).
Regarding `CC(C)NCC(O)c1ccc2ccccc2c1` (stereo not drawn) [Pronethalol hydrochloride], the “scaled lipid accumulation score” value is 0.369. Besides, the “scaled lipid accumulation score” value under setting [3] was 0.221.
With `CC(COc1ccccc1)N(CCCl)Cc1ccccc1` (stereo not drawn) [Phenoxybenzamine HCl], the “scaled lipid accumulation score” value reads like this: under setting [1], not above 0; (library stock concentration: 6.6 mM) 0.025; under setting [3], not above 0.
For the molecule `CC(C)NCC(O)c1ccc2ccccc2c1` (stereo not drawn) [Pronethalol HCl], the “scaled lipid accumulation score” value (library stock concentration: 8.7 mM) was 0.224.
Turning to `CC(C)N(CCC(=O)c1ccc2ccccc2c1)Cc1ccccc1`, the “scaled lipid accumulation score” value was 0.613 under setting [1] and 0.619 under setting [3].
Consider `CC(COc1ccccc1)N(CCCl)Cc1ccccc1` (stereo not drawn) [Phenoxybenzamine], for which the “scaled lipid accumulation score” value (library stock concentration: 16.5 mM) is not above -0.012.
On to `CC(C)NCC(O)c1ccc2ccccc2c1` (stereo not drawn) [Pronetalol hydrochloride], for which the “scaled lipid accumulation score” value under setting [3] is 0.107.
In the case of `CC(COc1ccccc1)N(CCCl)Cc1ccccc1` (stereo not drawn) [Phenoxybenzamine hydrochloride], the “scaled lipid accumulation score” value was 0.065. Also, the “scaled lipid accumulation score” value (library stock concentration: 5.9 mM) is not above 0.
As to `CC(COc1ccccc1)N(CCCl)Cc1ccccc1` (stereo not drawn) [Dibenzyline], the “scaled lipid accumulation score” value under setting [3] was 0.174.
For `CC(C)N(CCC(=O)c1ccc2ccccc2c1)Cc1ccccc1.Cl` [listing 2 of 2 here], the “scaled lipid accumulation score” value under setting [3] is 0.966 (active).
Turning to `CCCCCCCCCCCCCCCCOC[C@H](COP(=O)([O-])OCCCCCC[N+](C)(C)C)OC(C)=O` [Hexanolamino PAF C-16], the “scaled lipid accumulation score” value under setting [2] was not above 0.
For `Cc1ccc(-n2[nH]c(C)c(N=Nc3cccc(-c4cccc(C(=O)O)c4)c3O)c2=O)cc1C` [Eltrombopag], the “scaled lipid accumulation score” value is, setting by setting: under setting [1], 0.081; under setting [3], 0.077.
With `COc1cccc2cc(-c3nc([C@H]4CC[C@H](C(=O)O)CC4)n4ncnc(N)c34)[nH]c12`, the “scaled lipid accumulation score” value was not above 0 under setting [4]; 0.061 under setting [5]; not above 0 under setting [6]; 0.043 under setting [1]; not above 0 under setting [3].
`C[C@H]1C[C@@H]2[C@H]([C@@H](O)C[C@@]3(C)[C@H]2CC[C@]3(O)C(=O)COC(=O)CCC(=O)O)[C@@]2(C)C=CC(=O)C=C12` [Methylprednisolone sodium succinate]: the “scaled lipid accumulation score” value (library stock concentration: 4 mM) is 0.015.
For `N#CSc1cc(SC#N)c(N)nc1N`, the “scaled lipid accumulation score” value under setting [1] was 0.46 and the “scaled lipid accumulation score” value under setting [3] is 0.53.
On to `NC(Cn1ccc(=O)c(O)c1)C(=O)O` (stereo not drawn) [Mimosine], for which the “scaled lipid accumulation score” value is not above 0. Under setting [3], the “scaled lipid accumulation score” value is not above 0.

For the origin of these results see the supplement of paper PMC9135407.
